Laboratory results as given in PubChem BioAssay AID2729 (National Center for Advancing Translational Sciences (NCATS), 2010).
The list shows a part of the results. Inconclusive results are not listed. Active and inactive are the calls of the source. Calls come from the whole dose curve; as a rule, active = well fitted inhibition curve with a large enough effect; inconclusive = small, poorly fitted or top-dose-only effect, or effect the other way; inactive = flat fitted curve, though single readings scatter.

Assay: High Content Assay for Compounds that inhibit the Assembly of the Perinucleolar Compartment: WI-38 Cytotoxicity
Conditions: WI-38 normal lung fibroblasts, ATPLite luminescence ATP viability, 24 h; series mostly up to 46.1 µM
Description: High Content Assay for Compounds that inhibit the Assembly of the Perinucleolar Compartment
NIH Chemical Genomics Center [NCGC]
NIH Molecular Libraries Probe Centers Network [MLPCN]
Assay Submitter (PI): Sui Huang, Northwestern University, Feinberg School of Medicine, Cell and Molecular Biology, Chicago, Illinois.
The perinucleolar compartment (PNC) is a non-membrane-bound nuclear subdomain that is associated with but structurally distinct from the nucleolus. The PNC is a heritable trait, in which the number of PNCs per cell in daughter cells often mimics that of their mother cells. The PNC is heterogeneous in shape, is stable through interphase, disassembles during mitosis, and reassembles in early G1. The PNC is concentrated with newly synthesized RNA polymerase III (pol III) RNAs (MRP RNA, RNAse P H1 RNA, hY RNAs[hY1, 2, 5], Alu RNA, and SRP [7SL] RNA) and RNA binding proteins (nucleolin, PTB, CUG-BP, KSRP, Raver1, Raver2, and Rod).
Extensive in vitro studies have shown that the PNC is unique to tumor cells and preferentially forms in tumor cells derived from solid tissues. Examination of cancer cell lines from various origins and malignant capacities has shown that PNC prevalence correlates with the malignancy of tumors and has the potential to be developed as a pan-cancer prognostic marker.
Although the PNC is associated with a DNA locus and a handful of components have been identified, much remains to be investigated regarding the structure and function of the PNC and its mechanistic link to cancer. We have previously shown that PNC prevalence reduction is a valid strategy to identify compounds that can be used to study the structure and function of the PNC. It is necessary, however, to create a screening platform that is able to test a large number of compounds in an automated fashion. Here we report the development and robustness of an automated whole-cell phenotypic image-based screening assay that is capable of identifying such compounds.
We conducted a followup assay to measure the effect of the lead candidates on cell health in a non-metastatic line, WI-38, by measuring ATP levels (ATPLite).
1. Cells at a density of 75-90% confluency in T175 flasks were harvested using 7 ml TrypLE Express cell dissociation reagent. After dissociation (5 minutes room temperature incubation) 10 ml of complete media was added to the TrypLE/cell suspension. The liquid was transferred to a 50 ml Conical tube and cells were pelleted at 1000 RPM for 5 min. Supernatant was removed and cells were resuspended to a final density of 150-200 cells/ul in complete media.
2. Cells were plated in 5 ul volume (2000 cells/well) into 1536 well White solid bottom plates and allowed to recover and adhere at 37 C in a humidified 5% CO2 incubator for 4 hours.
3. After 4 hour incubation, compound libraries (23 nl of 12.5 uM in columns 5-48) were transferred to the plates in duplicate using a 1536 well pintool. Camptothecin positive control (59 uM final) was added to column 2 and 1:3 dilutions of camptothecin was added to column 3. DMSO negative controls were present in columns 1 and 4.
4. After a 24 hour incubation in the 37 C incubator, all wells were treated with 3 ul of ATPLite reagent using a multidrop combi dispenser (ThermoFisher). Bubbles that formed during dispensing were removed by spinning the plates for 1 minutre at 1500 RPM on a table top centrifuge.
5. Luminescencent signal was detected on a Viewlux CCD based imager (PerkinElmer) with a clear filter and a 30 second integration time.
The WI-38 normal human fetal lung fibroblast cell line was provided by Sui Huang of Northwestern University. The media and cell culture reagents were purchased from Invitrogen (Carlsbad, CA), ATPLite came from PerkinElmer.
With `COC(=O)C1=C(C)N(c2ccc(Br)cc2)C(=O)/C1=C\c1ccco1` the outcome was “inactive”.
For `CC1(c2cccc([N+](=O)[O-])c2)CC(C)(C)N(C(=O)c2ccccc2)c2ccccc21` (stereo unspecified), the outcome was “inactive”.
With `COC(=O)c1ccc(CSc2ccccc2C)o1` the outcome was “inactive”.
In the case of `CCOC(=O)c1c(-c2cccc(C)c2)csc1NC(=O)c1c(-c2ccccc2)noc1C`, the outcome is reported as “inactive”.
For `Cn1c2ccccc2c(=O)c2c(=O)n(Cc3ccco3)c(COc3ccccc3)nc21`, the outcome was “inactive”.
For `N=c1c2c(-c3ccccc3)c(-c3ccccc3)n(Cc3ccccc3)c2ncn1CCCO`, the outcome was “inactive”.
